Records with an inconclusive call do not appear. Active and inactive are the calls of the source. Unless noted, calls follow the shape of the dose curve; as a rule, active = well fitted curve in the direction sought with a large enough effect; inconclusive = small, poorly fitted or top-dose-only effect, or another doubt; inactive = no such curve, though single readings can be large; an effect the other way counts as inactive or inconclusive.
Experiments:
N140 = test: qHTS profiling for inhibitors of Plasmodium falciparum proliferation (AID 504749);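 also: 0% = DMSO vehicle and full inhibition = artemisinin control; nearly all actives have a fitted effect of over 60% in size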; details: P. falciparum in erythrocytes, SYBR Green DNA, 72 h; series mostly up to 28.7 µM
In short: (§1)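 Quantitative HTS: compounds pinned into medium, infected erythrocytes added (0.3% parasitemia, 2.5% hematocrit), 72 h culture at 37 C under 5% CO2. Saponin/Triton lysis with SYBR Green I, overnight RT, then fluorescence read.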

P93_24 = test: as above; details: P. falciparum in erythrocytes, SYBR Green DNA, 72 h; series mostly up to 28.7 µM
In short: as §1

P94_40 = test: as above; details: P. falciparum in erythrocytes, SYBR Green DNA, 72 h; series mostly up to 28.7 µM
In short: as §1

PAD = test: as above; details: P. falciparum in erythrocytes, SYBR Green DNA, 72 h; series mostly up to 28.7 µM
In short: as §1

PC15 = test: as above; details: P. falciparum in erythrocytes, SYBR Green DNA, 72 h; series mostly up to 28.7 µM
In short: as §1

PC26 = test: as above; details: P. falciparum in erythrocytes, SYBR Green DNA, 72 h; series mostly up to 28.7 µM
In short: as §1

PC49 = test: as above; details: P. falciparum in erythrocytes, SYBR Green DNA, 72 h; series mostly up to 28.7 µM
In short: as §1

SC27B = test: as above; details: P. falciparum in erythrocytes, SYBR Green DNA, 72 h; series mostly up to 28.7 µM
In short: as §1

TAB109 = test: as above; details: P. falciparum in erythrocytes, SYBR Green DNA, 72 h; series mostly up to 28.7 µM
In short: as §1

TAB113 = test: as above; details: P. falciparum in erythrocytes, SYBR Green DNA, 72 h; series mostly up to 28.7 µM
In short: as §1

TAB165 = test: as above; details: P. falciparum in erythrocytes, SYBR Green DNA, 72 h; series mostly up to 28.7 µM
In short: as §1

W2 = test: as above; details: P. falciparum in erythrocytes, SYBR Green DNA, 72 h; series mostly up to 28.7 µM
In short: as §1

[1] = molecular target: Androgen receptor (Homo sapiens) (UniProt P10275); test: qHTS assay for small molecule agonists of androgen receptor signaling (AID 588515; active = well fitted curve in the direction sought with a large enough effect in the signal ratio, with a control signal flat; the % refers to the signal ratio; also: % is scaled to controls: 0 for no effect and ±100 for the full control effect); details: AR-UAS-bla HEK293, beta-lactamase ratio, agonist 16 h; hits give high values
In short: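 Stimulation of an AR-responsive β-lactamase reporter in GripTite HEK293 cells was measured after 16 h compound exposure at 37 °C, via CCF4 fluorescence after 2 h RT. EC50 from Hill fits, normalized to R1881 at 30 nM.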

[2] = molecular target: Androgen receptor (Homo sapiens) (UniProt P10275); test: qHTS assay for small molecule antagonists of androgen receptor signaling (AID 588516; active = well fitted curve in the direction sought with a large enough effect in the signal ratio, with a control signal flat, not every such curve was filed as active; the % refers to the signal ratio; also: % is scaled to controls: 0 for no effect and ±100 for the full control effect)
In short: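 AR-UAS-bla-GripTite HEK 293 cells (2000/well, 5 h at 37 C) received compound titrations, then R1881 at 10 nM final; after 16 h at 37 C, CCF4 dye 2 h RT, beta-lactamase fluorescence read; IC50 from Hill fits.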

[3] = Cellular Toxicity (caspase-3) HepG2 (AID 654);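 also: cells exposed to compound for 16 hours before reading; 0% = DMSO alone and 100% = caspase signal from 100 µM tamoxifen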
In short: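 Caspase 3/7 activation is measured as a luminescence increase (aminoluciferin substrate) after 16 h compound exposure of human hepatocarcinoma HepG2 cells. AC50 values are Hill fits, scaled between DMSO baseline and 100 uM tamoxifen stimulation.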

[4] = Cell Viability - LYMP2-016 (AID 984);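 also: cells exposed to compound for 24 hours at 37 °C; % is scaled to controls: 0 for no effect and ±100 for the full control effect; nearly all actives have a fitted effect of over 55% in size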
In short: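 Human lymphoblastoid cells (LYMP2-016), 2500/well in complete medium, preincubated 5 hr at 37 C, then compound-treated 24 hr at 37 C. Intracellular ATP read by CellTiter-Glo luminescence after 30 min at room temperature; AC50 from Hill-equation concentration-response fits.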

[5] = molecular target: Cytochrome P450 2C9 (Homo sapiens) (UniProt P11712); test: qHTS Assay for Inhibitors and Substrates of Cytochrome P450 2C9 (AID 883); also: % is scaled to controls: 0 for no effect and ±100 for the full control effect; nearly all actives have a fitted effect of over 60% in size
In short: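 A luminogenic readout tracked human CYP2C9 (10nM) converting deoxyluciferin (100uM, at KM) in 25mM KPO4 during 60 min at 37C with regenerated NADPH. Values normalized to 57uM sulphaphenazole as complete inhibition.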

Androgen receptor (Homo sapiens), sequence (P10275 whole entry, looked up): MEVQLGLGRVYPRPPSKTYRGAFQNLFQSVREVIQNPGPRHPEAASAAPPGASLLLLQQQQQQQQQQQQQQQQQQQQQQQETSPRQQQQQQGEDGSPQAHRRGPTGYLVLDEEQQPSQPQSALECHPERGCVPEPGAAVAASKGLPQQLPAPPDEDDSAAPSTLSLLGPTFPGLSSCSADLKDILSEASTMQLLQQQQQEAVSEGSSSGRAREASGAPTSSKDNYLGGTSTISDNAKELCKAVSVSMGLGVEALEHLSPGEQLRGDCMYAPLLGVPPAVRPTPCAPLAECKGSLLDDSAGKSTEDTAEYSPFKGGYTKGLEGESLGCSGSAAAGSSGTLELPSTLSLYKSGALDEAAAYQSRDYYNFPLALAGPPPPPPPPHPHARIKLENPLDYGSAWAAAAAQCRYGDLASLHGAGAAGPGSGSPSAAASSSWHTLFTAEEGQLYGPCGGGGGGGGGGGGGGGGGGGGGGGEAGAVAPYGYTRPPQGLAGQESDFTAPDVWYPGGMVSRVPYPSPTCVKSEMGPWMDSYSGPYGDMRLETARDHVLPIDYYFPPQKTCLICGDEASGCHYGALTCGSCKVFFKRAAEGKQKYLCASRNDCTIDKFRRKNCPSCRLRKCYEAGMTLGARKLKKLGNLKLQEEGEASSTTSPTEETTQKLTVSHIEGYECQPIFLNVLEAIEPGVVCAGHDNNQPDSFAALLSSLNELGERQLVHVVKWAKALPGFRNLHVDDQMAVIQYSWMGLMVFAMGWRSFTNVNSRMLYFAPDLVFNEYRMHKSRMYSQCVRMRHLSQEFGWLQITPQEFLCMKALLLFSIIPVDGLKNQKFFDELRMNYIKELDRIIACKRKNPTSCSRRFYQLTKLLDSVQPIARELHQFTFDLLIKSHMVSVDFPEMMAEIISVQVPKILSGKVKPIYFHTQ
Cytochrome P450 2C9 (Homo sapiens), sequence (P11712 whole entry, looked up): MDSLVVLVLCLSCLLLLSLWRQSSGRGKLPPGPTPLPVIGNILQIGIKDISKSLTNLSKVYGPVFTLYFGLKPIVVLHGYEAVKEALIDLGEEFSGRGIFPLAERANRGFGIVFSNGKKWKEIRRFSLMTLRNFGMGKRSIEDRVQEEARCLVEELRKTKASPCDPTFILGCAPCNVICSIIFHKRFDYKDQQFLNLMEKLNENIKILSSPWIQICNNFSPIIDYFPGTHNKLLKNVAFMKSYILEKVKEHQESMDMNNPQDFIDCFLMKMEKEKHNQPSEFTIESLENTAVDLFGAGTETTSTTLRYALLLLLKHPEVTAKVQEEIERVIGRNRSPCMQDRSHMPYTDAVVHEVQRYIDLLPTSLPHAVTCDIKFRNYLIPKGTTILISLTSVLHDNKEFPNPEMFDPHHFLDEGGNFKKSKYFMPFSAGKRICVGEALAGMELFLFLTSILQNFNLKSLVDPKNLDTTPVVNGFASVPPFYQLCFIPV

CC(=O)OC1CC2CCC1(C)C2(C)C (configuration not stated)
inactive: Potency (N140) | Potency (P93_24) | Potency (P94_40) | Potency (PAD) | Potency (PC15) | Potency (PC26) | Potency (PC49) | Potency (SC27B) | Potency (TAB109) | Potency (TAB113) | Potency (TAB165) | Potency (W2)

CC1=C2[C@H](/C=C(\C)C(=O)O)CC[C@@H](C)[C@H]2CC1
inactive: activation [1] -0.457% | outcome [2]

CCCCCCCCCCCC(=O)O
inactive: outcome [3] | Potency [4]

O=c1cc(-c2ccc(O)c(O)c2)oc2cc(O[C@@H]3O[C@@H](CO)[C@@H](O)[C@@H](O)[C@H]3O)cc(O)c12
inactive: Potency [5]

Source: PubChem BioAssay (NCATS)
